# High-throughput results deposited in PubChem by National Center for Advancing Translational Sciences (NCATS).
# An excerpt weighted towards active compounds, which were near 2.2% of everything screened.
# FUS suppressor = qHTS for Suppressors of FUS Proteinopathy: Primary screen using FUS-linked yeast assay; S. cerevisiae FUS-expressing, growth rescue, OD600, 24 h; Potency, µM (highest dose often 76.6 µM), usual class: activators; hit rate 0.24% among 390,000; AID 1347120, 2019;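 also: plate controls were DMSO vehicle for no effect and reference control for full effect; nearly all actives have a fitted effect of over 55% in size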
#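 FUS-expressing yeast, raffinose-pregrown, induced in 2% galactose minimal medium at OD 0.005; compounds in a dilution series, 24hr at 30C. Growth restoration read as absorbance at 600 nm. CP55940 positive control, DMSO negative.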
# aSyn rescue = qHTS of alpha-syn Inhibitors; Yeast expressing alpha-synuclein, growth rescue, BacTiter-Glo, 24 h; Potency, µM (titrated, usually from 46.1 µM), for the others: top-dose growth rescue (activation), most hits filed as activators; hit rate 0.14% among 370,000; also: % of control where 0% means no effect; nearly all actives have a fitted effect of over 65% in size
#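 Galactose-induced alpha-syn yeast (OD600=0.02, raffinose-pregrown) + pinned cpd, 24 hr, 30 deg C; growth by BacTiter-Glo luminescence. Growth restoration scores as activation.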
# TDP43 rescue = qHTS of TDP-43 Inhibitors | TDP-43 expressing yeast growth rescue, BacTiter-Glo, 24 h | hit rate 1.8% among 410,000 | Potency, µM (top dose mostly 46.1 µM), without a hit: at the top dose growth rescue (activation), most hits filed as activators; also: % of control where 0% means no effect; nearly all actives have a fitted effect of over 50% in size
#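 In this qHTS, compounds that restore growth of yeast expressing TDP-43 appear as activators. Cells (OD600=0.02, galactose medium, raffinose-pregrown) are incubated with compound 24 hr at 30 deg C and growth is quantified by BacTiter-Glo.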
# Mito fusion yeast = qHTS Assay for Small Molecule Inhibitors of Mitochondrial Division or Activators of Mitochondrial Fusion. S. cerevisiae fusion-defective mutant growth rescue, CellTiterGlo 48 h. Potency, µM (top dose mostly 46.1 µM), without a hit: at the highest dose growth rescue (activation), most hits filed as activators. AID 485298, 2010. hit rate 0.23% among 320,000; also: % of control where 0% means no effect; nearly all actives have a fitted effect of over 45% in size
#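 Compounds are tested for their ability to restore growth of mitochondrial fusion-defective yeast strains at non-permissive 37C in YPEG medium over 48 hours. Viability is quantified by luciferase luminescence.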
# Abeta rescue = qHTS for compounds that reverse cellular toxicity of Amyloid beta (A-beta) peptide in yeast: Primary Screen; yeast expressing A-beta42, growth rescue, OD600, 48 h; response scale: 0% DMSO, 100% iron-clioquinol control; Potency, µM (doses to about 46.1 µM), actives largely listed as activators; hit rate 0.063% among 410,000; AID 1347071, 2019; also: nearly all actives have a fitted effect of over 55% in size
#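 Growth rescue measured by 600 nm absorbance after 48 h yeast culture at 30 C with compound. Values normalized between DMSO and an equimolar ferric chloride plus clioquinol control.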
# * marks the source's active call; other numbers are inactive results; i = inactive; ? = inconclusive; . = not tested or not shown. Calls follow the shape of the dose curve; as a rule, active = well fitted curve in the direction sought with a large enough effect; inconclusive = small, poorly fitted or top-dose-only effect, or another doubt; inactive = no such curve, though single readings can be large; an effect the other way counts as inactive or inconclusive. Potency is read from the fitted curve at half-maximal effect.
SMILES,FUS suppressor,aSyn rescue,TDP43 rescue,Mito fusion yeast,Abeta rescue
Cc1ccc(C2(C)NC(=O)N(CC(=O)N3CCc4ccccc43)C2=O)cc1 (stereo not drawn),i,-4%,-24%,.,i
COc1ccc(-c2cc(C(=O)Oc3ccc(C#N)cc3)no2)cc1,i,.,-8%,.,i
Cc1ccc(-c2nc(Cn3c(SCc4ccc(F)cc4)nc4cccnc43)c(C)o2)cc1,i,.,26%,.,i
O=[N+]([O-])c1ccc(Oc2cccc(Br)c2)c2ccncc12,i,6%,16µM*,12%,i
Fc1cccc(Cl)c1C1SCc2nc3ccccc3n21 (stereo not drawn),i,6%,13µM*,.,i
CCN(CC)c1nc(-c2ccc(C(C)(C)C)cc2)nc2ccccc12,i,.,11%,.,i
Cc1nc(N2CCN(C)CC2)c2nnn(Cc3ccccc3)c2n1,.,-4%,.,.,.
Cc1cc2cc3c(cc2nc1SCC(=O)N1CCCC1)OCCO3,i,3%,18µM*,0%,i
COc1ccc(CCNC(=O)c2ccc3c(Cl)c4c(nc3c2)CCCC4)c(OC)c1,i,.,35µM*,.,i
CCN1C(=NCc2cccc(Cl)c2)N[C@@H](c2cccc(C(F)(F)F)c2)C(C(=O)OC)=C1C,.,0%,.,.,.
Cc1ccc2c(c1)-c1c(cnn1CC(=O)N1CCN(c3cc(C)ccc3C)CC1)CO2,i,.,35µM*,.,i
CCc1ccccc1Nc1nc2ccccc2n2cnnc12,i,.,13µM*,.,i
C(=C\c1ccccc1)/CNn1cnnc1,.,2%,8%,2%,i
CCOC(=O)c1ccc(NC(=O)CC2C(=O)N(c3ccc(F)cc3)C(=O)N2Cc2cccnc2)cc1 (stereo not drawn),i,.,-3%,.,i
COc1cccc(NC(=O)Nc2nc3ncccn3c2-c2ccc(C(F)(F)F)cc2)c1,i,.,.,.,.
O=C(OCc1ccccc1F)c1cc([N+](=O)[O-])ccc1N1CCOCC1,.,5%,35µM*,7%,i
O=C(/C=C/c1ccc(F)cc1)NC(=S)NNC(=O)[C@H]1C[C@@H]1c1ccccc1,i,10µM*,6.3µM*,-11%,?
COc1cccc(Cn2c(=O)n(CC3CCC(C(=O)N4CCCCC4)CC3)c(=O)c3sccc32)c1 (stereo not drawn),20µM*,.,?,.,i
C=CCNc1nc(-c2ccc(Cl)cc2)cs1,i,-13%,11µM*,1%,i
O=C(CSc1nccn1-c1ccc(F)cc1)Nc1ccc(OC(F)(F)F)cc1,i,.,16µM*,.,?
O=C(O)CN(c1cccc(C(F)(F)F)c1)S(=O)(=O)c1ccccc1,i,-4%,-10%,5%,i
COc1ccc2c(c1)c(=O)oc1cc(OCC(=O)NC3CCCCC3)ccc12,i,0%,16µM*,-22%,?
O=[N+]([O-])c1ccc(/C=C/c2ccnc3ccccc23)c([N+](=O)[O-])c1,.,5%,.,.,.
CCC(=O)Oc1c(Sc2ccc(C)cc2)c(C)nn1-c1ccccc1,i,.,30%,.,i
Cc1nc2ccccc2n1C(=O)c1ccccc1[N+](=O)[O-],.,-1%,20µM*,7%,i
CCCC1CCC2(CC1)CCC2OC(=O)Nc1c(OC)cccc1OC (stereo not drawn),i,.,.,.,.
O=C(OCCOc1cccc(Cl)c1)c1ccc2ncsc2c1,i,1%,14µM*,-3%,i
Cc1cccc(OCCCCn2c(C3CC(=O)N(c4ccc(C)cc4C)C3)nc3ccccc32)c1 (stereo not drawn),?,.,32µM*,.,i
CN1CCc2c(c3cnc4cc(Cl)ccc4c3n2C)C1,.,9%,.,.,.
